In the supplement of paper PMC6555819:

Test system: VDR:RXRa (NR concentration 270 nM, RXRa partner concentration 90 nM)
Test: PBM binding z-score (relative to random genomic background probes); higher = stronger binding; sequences stand for … in GC…GCGATTGACAGCGTAGAATGAAGG
Method: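 Protein-binding microarray (Agilent 4x180K custom design, double-stranded 60-nt probes: 5' GC cap, 34-nt variable region, 24-nt constant primer region; full probe sequence given). Purified or IVT nuclear receptor:RXRα heterodimers (3:1 NR:RXRα, mostly 270:90 nM) or homodimers were incubated for 1 h in PBS with 2% milk and no ligand, then detected with Alexa488 antibodies. Fluorescence from o1-orientation probes (~5 replicates averaged) was converted to z-scores against 500 random hg19 background probes. Variable regions are seed direct-repeat (DR0–DR5) sites, all their single-nucleotide variants and half-site ablations.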

| Sequence | PBM binding z-score |
| --- | --- |
| ATCGAAAGGTCGACGAGGTGAGTAGACACCGTTT | 5.23 |
| ACTAGTTGGTCAGATGAGGTCACACACAATTCGG | 4.58 |
| ACTTACGGGTCAGCGAGGTTATAGCACGCGTATA | 6.97 |
| CGTCCAAGGTCAGAGAGATCAGTGAATGCCGAGT | 3.72 |
| ATCTCTTGGTAACAAGTTCAGTGAAAGAGAGGAC | 1.84 |
| ACTATTAGTTGAGACGAGGGCAATCGATAGGTTG | 0.793 |
| TAGCCTAGGTCAGATCCGGCCAGTATACGCTATA | 0.403 |
| AGAATGAGGGTATACGTAGATCAGGGAAGAAAGT | 0.239 |
| ATCTCTAGGTAAACTTCAGTGAAAGATCGATAGA | 0.36 |
| CAAACTAGGTCACAGAGGTCAAAGGCCGTGCGTA | 8.04 |
| TCATATAGGTAAACAGGCGAAAGTCCGTAAGTTA | 1.13 |
| ACAGACAGCTGATGAAGGTAACTCAGGCTATCAT | -0.282 |
| TGAATGAGGTTAGAGATCAGGGAACGTGGCGTCG | 0.296 |
| CCTACTGGGCCACGAAAGGTCAGTGATTCAGTGA | 1.72 |
| CGTCCATGGTCAGAGAGGTCAGTGAATGCCGAGT | 4.63 |
| AGAACGAGGTTATACGTAGATCAGGGAAGAAAGT | 1.08 |
| CCTACTGGGCCACGAAAGATCATTGATTCAGTGA | -0.306 |
| ATCTCTAGGTAACACTCAGTTCAGTGAAGAACGC | 1.97 |
| ATCGAAAGGTCGACGAAGTGAGTATACACCGTTT | 2.27 |
| CCGACTGGGGAATAAGGTTACCATAAGCCAGCCC | 0.185 |

| Sequence | PBM binding z-score |
| --- | --- |
| CCTTCTAGGTCATGGTCAGCTAATCTACAGTATG | 2.07 |
| CGTCCAAGGTCAGAGTGGTCAGTGAATGCCGAGT | 3.87 |
| TCTTGTAGATCAATAGAGGTAAAGAAAGTGCGCT | 0.45 |
| AATACAGGGTTATCGTAGGCCAGAGTACGCACAG | 1.61 |
| GGAACGAGGGCAAAGTTGATTGCATCTGTCGACG | 1.34 |
| CCAGCTAGGTCAATGGTCAGCTAAAGCAGCTCGC | 1 |
| AATATAGGGTCACTAGGCCAGAGTAGGTACGAAT | 4.06 |
| CCTGCTAGGTCATGGTCGGCTAATCTACAGTATG | 1.57 |
| AATACAGGGTCACTAGACCAGAGTAGGTACGAAT | 3.98 |
| TCATATAGGTACAAGGTGAAAGTCGGTGTGGTAA | 1.22 |
| TATACAGGGTCAGAGGCCAGAGTACGAATGTCGA | 3.24 |
| TCGAGTAGGTTACCAATGGGGCATTCGGCTTTCT | 0.0858 |
| CCTTACGGGTGAAGGTTATAGCACGGGTGGTACG | 0.0707 |
| ACAGGCAGGTGAGTGAAGGTAACTCAGCTGGACG | -0.417 |
| TCTCGGAGGCCACGAAGGTCAGAGCTTTCCAGAG | 3.69 |
| CCTCGCAGGCCAGGGTCACTCAAGCATTTCGCTT | 2.41 |
| GCGAGTGGGGCAAAGCAGGTTACCATAAGGTTGG | 0.296 |
| CCTATTAGTTGACCAAAAGGGCAACCGAAGCTCG | 0.901 |
| CTCGAAAGGTCGTGCTCGGGTGAGTATACCAAAC | 3.43 |
| AGAATGAGCTTACCAAAGATCAGGGAAACGCTTG | -0.591 |
